Assay results from ChEMBL document CHEMBL3433997, “St. Jude Leishmania screening dataset” (2016).

What follows are compounds tested against Glucose transporter (Leishmania mexicana) (UniProt O61059) (assay: ST_JUDE_LEISH: Cytotoxicity at 2uM final concentration against transgenic Leishmania Mexicana promastigotes LmGT2 that are glucose transport deficient and complemented with the L. Mexicana glucose transporter 2. Activity is measured by DNA content using SYBR green in vitro).
Assay type: functional
Work on `CN(C)c1ccc(CN2CCC(NC(=O)c3ccc(-c4ccc(N(C)C)cc4)s3)CC2)cc1` yielded an inhibition of -0.4%.
`COc1cc(F)c2nccc([C@@H](O)CN3CCC(NCc4ccc5c(n4)NC(=O)CS5)C(F)C3)c2c1` (stereo not given in full) was tested, and the inhibition was 3.18%.
For `CS(=O)(=O)c1ccc(CNCc2ccc(-c3ccc(-c4nc5cc(F)ccc5[nH]4)s3)cc2)cc1`, the inhibition was 8.75%.
`CCC1=C(CC2NCCc3cc(OC)c(OC)cc32)CC2c3cc(OC)c(OC)cc3CCN2C1` (stereo not given) showed an inhibition of 89.6%.
In the case of `COc1ccc(-c2nc(NC(=O)Cc3cccc(OC)c3)sc2C)cc1`, the inhibition is reported as 3.16%.
Work on `CC(NCCC1CCC(NC(=O)N[C@H](C)C(O)(c2ccccc2)c2ccccc2)CC1)c1cccc2ccccc12` (stereo not given in full) yielded an inhibition of 13.4%.
`CCCCCCNCCOc1ccc(-c2nc(-c3ccccc3)c(-c3ccccc3)[nH]2)cc1` showed an inhibition of 1.62%.
`CC(C)Cn1cc(C2CCN(CCN3CCC(CNC(=O)c4ccc(-c5ccc(C(F)(F)F)cc5)cc4)CC3)CC2)c2ccccc21` was tested, and the inhibition was 2.25%.
With `O=c1[nH]ccc2nc(N[C@@H]3CCNC3)nc(Nc3cccc(S(=O)(=O)N4CCOCC4)c3)c12` the inhibition was 0.85%.
`COC(=O)C(NC(=O)NC1CCN(c2ccnc(Nc3ccc(F)cc3)n2)C1)c1ccccc1` (stereo not given) gave an inhibition of -2.66%.
`CC(C)CN1C(=O)c2ccc(C(=O)Nc3nccs3)cc2C1=O` was tested, and the inhibition was 3.65%.
For `CC1CCCCN1CCCNc1ncc2c(-c3ccc(NC(=O)Nc4cc(C(F)(F)F)ccc4F)c(F)c3)nn(C)c2n1` (stereo not given), the inhibition was 0.83%.
`Cc1nc(C)c(-c2ccc(Sc3ccc(Cl)cc3)cc2)c(O)c1Br` showed an inhibition of -1.9%.
With `CC1(C)CC(NC(=O)NC2CCN(Cc3ccccc3)CC2)CC(C)(CNC(=O)NC2CCN(Cc3ccccc3)CC2)C1` (stereo not given) the inhibition was 1.3%.
Work on `O=C(NCCCN1CCOCC1)c1cccc(Nc2nccc(Nc3ccc(Oc4ccccc4)cc3)n2)c1` yielded an inhibition of -0.86%.
`O=C(Nc1cccc(F)c1)NC1CCN(c2ccnc3cc(Cl)ccc23)C1` (stereo not given) gave an inhibition of 4.22%.
With `CC(C)Cn1c(Sc2ccc(C#N)c([N+](=O)[O-])c2)nnc1-c1ccccc1Cl` the inhibition was -0.31%.
`CC[C@H](C)CNC(=O)c1ccc(-c2cccc(CN3CCC(N4CCCC4)CC3)c2)nc1` was tested, and the inhibition was 0.34%.
Work on `CN(C)c1nc2cc(-n3cnc4cc(-c5ccc(Cl)cc5)sc4c3=O)ccc2n1CCCN1CCCCC1` yielded an inhibition of 5.06%.
`Cc1ccc(-n2ncc(C(=O)Nc3cc(Cl)cc(Cl)c3)c2C2CCNCC2)cc1C` showed an inhibition of -0.12%.
Work on `Cc1c(CNCCN2CCCCC2)c(C(=O)O)c(C)n1Cc1ccc(Cl)cc1` yielded an inhibition of 0.22%.
`Cc1cccc2nc(-c3ccc(-c4ccc(NC(=O)C(C)CN5CCN(C)CC5)cc4)s3)[nH]c12` (stereo not given) showed an inhibition of 2.29%.
`CCn1ccc2c(N3CCCCS3(=O)=O)cc(C(=O)N[C@@H](Cc3ccccc3)[C@H](O)CNC3CCCCC3)cc21` showed an inhibition of 3.42%.
Work on `C=CCN(C(=O)c1ccc(Cl)c([N+](=O)[O-])c1)c1nc(-c2ccccc2)cs1` yielded an inhibition of 7.89%.
Work on `CN1CCN(c2ccnc3ccc(NC(=O)Nc4ccccc4Br)cc23)CC1` yielded an inhibition of 0.11%.
With `COc1ccc(-c2csc(N(CCCN(C)C)C(=O)c3cc4c(C)nn(-c5ccccc5)c4s3)n2)cc1` the inhibition was 2.84%.
With `O=C(N[C@@H](Cc1ccccc1)C(=O)NC1CCCc2ccccc21)c1ccc(O)c(-c2ccc(Cl)c(Cl)c2)c1` (stereo not given in full) the inhibition was -0.1%.
`O=C(Nc1ccc2c(c1)CCN2C1CCN(Cc2cccc3cc[nH]c23)C1)c1ccco1` (stereo not given) showed an inhibition of 1.83%.
In the case of `CN(Cc1ccncc1)C(Cc1ccccc1)C1CCN(Cc2ccc(O)c(Cl)c2)CC1` (stereo not given), the inhibition is reported as -0.31%.
Work on `CCC[C@@H]([C@@H](CC(C)C)C(=O)N[C@@H](CCCCNC(=O)OCc1ccccc1)C(=O)Nc1ncccn1)N(O)C=O` yielded an inhibition of 17.1%.
`COc1ccc2nccc([C@@H](O)CN3CCC(NC(=O)c4cccc(C(=O)c5ccccc5)c4)CC3)c2c1` was tested, and the inhibition was 0.47%.
`CN1CCCC1CCNc1ncc2c(-c3ccc(NC(=O)Nc4cc(C(F)(F)F)ccc4F)c(F)c3)nn(C)c2n1` (stereo not given) gave an inhibition of -0.39%.
For `O=c1cc(NCCCNCc2ccc(Cl)c(Cl)c2)[nH]c2cc(F)cc(F)c12`, the inhibition was 3.08%.
For `CN(C(=O)/C=C/c1cc(C(F)(F)F)ccc1F)C1CCN(CCCCCNC(=O)/C=C/c2ccc(Cl)c(Cl)c2)CC1`, the inhibition was 2.56%.
For `Cc1noc(C)c1-c1ccc2c(Nc3ccccc3C(C)(C)C)c(C(=O)NCc3cccc4ccccc34)cnc2c1`, the inhibition was 0.05%.
`O=C1CN(C(=O)CCC2CCCC2)C(c2ccc(F)cc2)c2cc(F)ccc2N1` (stereo not given) gave an inhibition of 0.37%.
`CCC1CN(CCCn2c3ccccc3c3ccccc32)C(CC)CN1` (stereo not given) showed an inhibition of -0.18%.
Work on `O=C(/C=C/c1cccc(Cl)c1)NCCCCCN1CCC(c2c[nH]c3ccccc23)CC1` yielded an inhibition of 0.06%.
`CN(C)CCN(C)Cc1ccc(-c2ccc(NS(=O)(=O)c3cccc4cccnc34)cc2)cc1` showed an inhibition of 3.58%.
In the case of `COc1cc2nc(NCCCOC(C)C)n3nc(-c4ccccc4)nc3c2cc1OC`, the inhibition is reported as 7.73%.
